# Laboratory results reported in PubChem BioAssay.
# Legend:
# [1] = test system: Human papillomavirus type 1a protein E7 (residues 44-93); test: small molecules binding HPV E7 44-93 – biochemical, small-molecule microarray, residues 44-93, 635 nm fluorescence, primary screen (AID 1108); conditions: fluorescence 635 nm, higher = more signal;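 note: E7 fragment applied at 1 µg/mL in TBST for 1 h at 4 C; score combines spot fluorescence with its signal to noise ratio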
# [2] = hepatitis C replication reporter changes, two-sided – Huh7 cells, luciferase reporter, HCV replication inhibitor project, primary screen (AID 1109); conditions: Huh7 HCV replicon luciferase reporter, 48 h; higher = more signal;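 note: huh7 hepatoma cells harbouring a luciferase neomycin HCV replicon reporter; luciferase luminescence as measure of HCV replicon replication; test concentration not given here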
# [3] = target: Left-right determination factor 2 (Homo sapiens) (UniProt O00292); test: small molecules binding LEFTY2 protein – biochemical, small-molecule microarray, 635 nm fluorescence scan, primary screen (AID 1110); conditions: higher = more signal
# Left-right determination factor 2 (Homo sapiens), sequence (O00292 whole entry, looked up): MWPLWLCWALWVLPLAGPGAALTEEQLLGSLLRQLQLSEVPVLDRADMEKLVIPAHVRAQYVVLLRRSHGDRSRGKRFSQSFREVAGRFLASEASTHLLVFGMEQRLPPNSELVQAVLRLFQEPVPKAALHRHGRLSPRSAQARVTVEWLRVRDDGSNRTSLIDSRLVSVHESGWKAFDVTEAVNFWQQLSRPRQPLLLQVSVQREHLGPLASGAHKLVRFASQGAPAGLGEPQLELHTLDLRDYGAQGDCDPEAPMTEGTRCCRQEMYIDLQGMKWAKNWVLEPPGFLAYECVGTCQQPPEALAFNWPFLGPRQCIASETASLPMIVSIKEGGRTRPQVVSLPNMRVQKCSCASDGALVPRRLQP
# [4] = target: Calmodulin-1 (Homo sapiens) (UniProt P0DP23); test: small molecules binding calmodulin-1 with EGTA – biochemical, small-molecule microarray, Cy5-labelled CALM1, profiling panel (AID 1111); conditions: Cy5-CALM1 binding fluorescence, higher = more signal;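 note: labelled calmodulin applied in Tris saline Tween buffer holding calcium plus EGTA and DTT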
# [5] = target: Calmodulin-1 (Homo sapiens) (UniProt P0DP23); test: small molecules binding Ca-loaded calmodulin-1 – biochemical, small-molecule microarray, Cy5-labelled CALM1, plus calcium, artefact control for SMM control-protein annotation, profiling panel (AID 1112); conditions: Cy5-CALM1 binding fluorescence, higher = more signal;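 note: score merges spot fluorescence with signal to noise from triplicate slides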
# [6] = probe aWnt5a binding to arrayed compounds – biochemical, biotinylated probe, 635/667 nm fluorescence, primary screen (AID 1113); conditions: small-molecule microarray, higher = more signal;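 note: score merges 667 nm fluorescence intensity with signal-to-noise per printed feature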
# [7] = probe aShh binding to arrayed compounds – biochemical, biotinylated probe, 635/667 nm fluorescence, primary screen (AID 1114); conditions: small-molecule microarray, higher = more signal;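 note: probe is biotin-labelled aShh protein from a stem cell growth factor screen; measures binding of labelled protein to compounds printed on the slide; score merges feature fluorescence at 667 nm with signal-to-noise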
# [8] = probe aNog binding to arrayed compounds – biochemical, biotinylated probe, 635/667 nm fluorescence, primary screen (AID 1115); conditions: small-molecule microarray, higher = more signal;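 note: probe is biotinylated aNog protein used at 0.15 µg/mL for 1 h at 4 C; z-score combines 667 nm fluorescence of each spot with its signal to noise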
# [9] = target: Torsin-1A-interacting protein 1 (Homo sapiens) (UniProt Q5JTV8); test: compound microarray binding of lysate hLAP1 – cell lysate, small-molecule microarray, COS7 lysate, 635/667 nm fluorescence, primary screen (AID 1116); conditions: 635 nm fluorescence, higher = more signal
# Torsin-1A-interacting protein 1 (Homo sapiens), sequence (Q5JTV8 whole entry, looked up): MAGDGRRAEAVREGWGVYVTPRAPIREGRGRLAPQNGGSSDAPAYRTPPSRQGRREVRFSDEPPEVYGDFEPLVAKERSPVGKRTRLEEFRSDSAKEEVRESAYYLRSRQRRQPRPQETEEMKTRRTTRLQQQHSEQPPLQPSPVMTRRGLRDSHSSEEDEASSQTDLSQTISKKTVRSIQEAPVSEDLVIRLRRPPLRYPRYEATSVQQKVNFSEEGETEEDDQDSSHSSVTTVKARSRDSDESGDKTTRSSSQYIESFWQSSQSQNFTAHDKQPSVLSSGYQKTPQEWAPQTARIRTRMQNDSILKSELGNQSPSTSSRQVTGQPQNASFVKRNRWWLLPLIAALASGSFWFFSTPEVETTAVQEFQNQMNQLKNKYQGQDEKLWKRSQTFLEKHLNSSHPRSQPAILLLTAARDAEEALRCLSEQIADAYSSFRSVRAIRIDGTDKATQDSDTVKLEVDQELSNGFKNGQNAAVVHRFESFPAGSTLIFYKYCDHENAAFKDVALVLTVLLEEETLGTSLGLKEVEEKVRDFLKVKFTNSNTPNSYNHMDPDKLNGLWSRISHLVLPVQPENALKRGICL
# [10] = target: Alpha-bungarotoxin (Bungarus multicinctus) (UniProt P60615); test: compounds binding labelled alpha-BTX control protein – biochemical, small-molecule microarray, Alexa647 label, 635/667 nm fluorescence, artefact control for SMM control protein annotation, profiling panel (AID 1117); conditions: alpha-BTX-A647 binding fluorescence, higher = more signal
# Alpha-bungarotoxin (Bungarus multicinctus), sequence (P60615 whole entry, looked up): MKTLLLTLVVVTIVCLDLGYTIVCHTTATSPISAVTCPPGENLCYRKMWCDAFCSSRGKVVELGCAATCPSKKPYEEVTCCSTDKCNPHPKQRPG
SMILES,composite z-score [1],z-score [2],composite z-score [3],composite z-score [4],composite z-score [5],composite z-score [6],composite z-score [7],composite z-score [8],composite z-score [9],composite z-score [10]
C=C(COC)C(=O)CC[C@H](OC(C)=O)c1ccc(OCCO)cc1,0.159,-1.17,0.557,-0.2,-1.08,-0.0445,-0.0011,-0.0562,3.4,0.915
C=CCC(OC(C)=O)[C@@H]1[C@@H](N(Cc2ccc(-c3ccccc3)cc2)C(=O)Cc2ccc(F)cc2)c2cc(OCCCO)ccc2N1C(=O)Cc1ccc2ccccc2c1 (stereo not given in full),-0.333,0.482,0.0808,1.07,0.743,0.0495,-0.153,0.0335,0.542,-0.0297
COc1ccc([Si](C)(C)[C@@H]2[C@@H](CC(=O)N3Cc4ccccc4C[C@H]3CO)O[C@]3(C(=O)N(c4ccccc4)c4ccccc43)[C@H]2C)cc1,1.38,-4.41,0.671,1.75,1.36,0.418,0.293,1.14,0.553,1.26
CCCNC(=O)[C@@]1(Sc2ccc(C)cc2)CC(=O)N(C2CCCCC2)[C@@H]1c1ccc(CO)cc1I,0.0411,-2.45,-0.153,1.42,0.86,-0.0242,0.768,0.757,0.982,0.231
COc1cc(C(O)C2C=CC3C(=O)N(Cc4ccccc4)C(=O)C3N2n2cnnc2)cc(OC)c1OC (stereo not given),0.335,0.312,0.109,0.409,0.0996,0.0751,0.543,0.266,0.88,0.971
CC=CC(O)C1C=CC2C(=O)NC(=O)C2N1Nc1ccccn1 (stereo not given),0.434,0.634,0.44,-0.242,-1.1,-0.254,-0.0211,0.342,0.372,0.439
C=CCN1C(=O)[C@@]2(O[C@@H](CCO)[C@H]([Si](C)(C)c3ccc(OC)cc3)[C@H]2C)c2cc(N3CCOC3=O)ccc21,1.31,-4.84,-0.135,0.278,0.444,-0.0981,-0.243,-0.0239,0.878,0.105
O=c1cccc(-c2ccco2)o1,0.582,-0.574,0.758,-0.221,-1.23,-0.0179,0.0952,-0.0563,0.18,0.738
C=C(C(=O)CC[C@H](OC(=O)c1ccccc1-c1ccccc1C(=O)O)c1ccccc1OCCO)C(C)C,0.649,-1.59,0.346,-0.246,-0.4,-0.0573,0.108,0.0718,1.31,1.26
COCCOC(=O)N1C(=O)[C@@]2(c3cc(C#CCNC(N)=O)ccc31)[C@H](c1ccc(O)cc1)N1[C@H](c3ccccc3)[C@H](c3ccccc3)OC(=O)[C@H]1[C@@H]2C(=O)N1CCN(c2ncccn2)CC1,0.855,-1.3,0.315,2.03,0.762,-0.219,1.78,-0.48,1.82,1.52
CC(C)CNC(=O)[C@@H]1c2ccccc2C(=O)N(C2CCCCC2)[C@H]1c1ccc(CO)cc1,0.0857,-0.48,-0.276,0.54,1.09,-0.124,-0.153,0.313,0.875,-0.624
CCOC(=O)C1=CCC(c2ccccc2)N(S(=O)(=O)c2ccc([N+](=O)[O-])cc2)C1 (stereo not given),0.992,-1.93,-0.276,-0.36,-0.0871,-0.147,0.0048,-0.425,0.853,-0.165
COC(=O)[C@@]1(Cc2ccccc2)[C@H]2c3cc(C(=O)N(C)C)n(CCn4cc([N+](=O)[O-])nc4C)c3C[C@H]2CN1C(=O)c1ccccc1,1.15,-0.347,0.0356,0.437,0.361,0.0162,0.0952,0.576,2.83,0.413
CCOC(=O)C1=CCC(c2ccco2)N(S(=O)(=O)c2ccc(C)cc2)C1 (stereo not given),1.36,-2.3,0.297,0.921,0.0331,0.0279,0.0048,-0.423,0.761,0.818
C=C(COC)/C(=C/C[C@H](OC(C)=O)c1cccc(OCCO)c1)c1cnc2ccccc2c1,1.4,-1.7,0.536,-0.0062,-0.892,-0.0512,-0.147,0.353,0.416,2.04
COC(=O)[C@@]1(Cc2ccccc2)[C@H]2c3cc(C(=O)N4CCCC4)n(CCSCCO)c3C[C@H]2CN1C(=O)c1ccccc1,1.45,-1.12,-0.491,2.26,1.29,0.145,0.417,2.24,2.04,0.606
O=C1[C@@]23C=C(Br)[C@H](C[C@@H]2COC3)[C@@]12CO2,0.368,-2.52,0.531,-0.293,-0.87,-0.102,-0.0396,-0.172,0.245,0.53
C=CCNC(=O)[C@@H]1[C@H]2C(=O)O[C@H](c3ccccc3)[C@H](c3ccccc3)N2[C@H](c2ccc(O)cc2)[C@@]12C(=O)N(C(=O)OCCOC)c1ccc(C#CCCO)cc12,-0.472,-0.118,0.863,0.355,0.349,-0.0276,-0.0011,0.565,0.394,2.29

SMILES,composite z-score [1],z-score [2],composite z-score [3],composite z-score [4],composite z-score [5],composite z-score [6],composite z-score [7],composite z-score [8],composite z-score [9],composite z-score [10]
CCOC(=O)C[C@H]1[C@H](OC(=O)c2ccc(C(=O)c3ccccc3)cc2)[C@@H](NC(=O)CC(C)C)c2cc(OCCCO)ccc2N1C(=O)Cc1ccc(OC)cc1,1.1,-2.05,0.142,1.19,0.263,-0.0852,-0.238,0.0437,0.812,0.118
COC(=O)C1=CC(CCCO)=CC(c2ccc(CN3CCCC3)cc2)N(Cc2cc3c(cc2Br)OCO3)C=C1C(=O)OC (stereo not given),1.39,-0.803,0.688,1.9,0.795,0.212,0.839,-0.603,1.48,0.853
CN1C(=O)C2C=CC(C(O)c3ccc(I)cc3)N(Nc3ccccc3)C2C1=O (stereo not given),1.33,0.132,0.136,1.63,0.544,0.172,0.36,0.551,0.0151,1.26
C#C[C@@H](CC)O[Si](C#CCCCC#N)(C(C)C)C(C)C,0.294,-0.923,0.0737,-0.442,-0.104,-0.139,0.0483,-0.121,0.372,-0.275
CN1C(=O)[C@@H]2[C@@H](CC(COc3ccccc3)=C([C@H](O)CCc3ccccc3)[C@@H]2CO)C1=O,-0.531,-0.113,0.0752,-0.548,-0.343,-0.243,-0.304,-0.398,0.0197,-0.278
Cc1ccccc1C(O)C1C=CC2C(=O)NC(=O)C2N1Nc1ccc(Cl)cc1Cl (stereo not given),-0.198,-0.595,-0.345,1.95,1.13,-0.0405,0.0796,0.879,1.56,0.0072
NCCCCCNC(=O)[C@@H]1C[C@@H]2C(=O)N3CCC[C@H]3C(=O)N2[C@@H]1c1ccc(O)cc1,1.31,-0.837,0.732,1.09,1.12,0.216,0.163,-0.477,1.05,0.494
Cc1ccc(C(C)CC(O)C2C=CC3C(=O)N(c4ccccc4)C(=O)C3N2Nc2ccc(C#N)cc2)o1 (stereo not given),1.42,0.0453,0.168,1.48,0.314,-0.0044,0.138,0.526,1.16,1.17
COCCOC(=O)N1C(=O)[C@@]2(c3cc(C#CCCO)ccc31)[C@H](C(N)=O)[C@H]1C(=O)O[C@H](c3ccccc3)[C@H](c3ccccc3)N1[C@@H]2c1ccc(OCCO)cc1,1.28,-1.14,0.957,1.1,-0.351,-0.0303,0.0253,-0.371,1.46,0.787
NCCCCCNC(=O)[C@H]1C[C@H]2C(=O)N[C@@H](Cc3ccccc3)C(=O)N2[C@H]1c1ccc(O)cc1,1.05,0.0505,0.202,2.24,1.14,0.183,0.596,0.859,0.456,0.949
O=C1O[C@H](c2ccccc2)[C@H](c2ccccc2)N2[C@H]1[C@@H](C(=O)N1CCCCCCC1)[C@]1(C(=O)Nc3ccc(C#CC4(O)CCCCCC4)cc31)[C@H]2c1ccc(O)cc1,1.4,-1.36,1.33,2.42,1.19,1.2,2.97,3.1,4.57,2.28
COc1ccc([Si](C)(C)[C@H]2[C@H](CCO)O[C@@]3(C(=O)N(Cc4ccccc4)c4ccc(N5C(=O)c6ccccc6Oc6ccccc65)cc43)[C@@H]2C)cc1,0.647,-4.49,-0.358,0.425,0.773,0.0431,0.213,0.195,0.323,0.178
CO[C@H]1O[C@H](CO)[C@@H](OC(=O)CCc2ccccc2)[C@H](OC(=O)c2cc3ccccc3[nH]2)[C@H]1OC(=O)c1cc2ccccc2[nH]1,1.34,-3.2,0.817,1.65,0.193,0.055,-0.138,0.248,1.21,0.889
CCN(CC)c1ccc(N2CC=CC34O[C@@H]5/C=C\CCC(C)OC(=O)C5[C@H]3C(=O)N(C(C)CO)[C@@H]4C2=O)cc1 (stereo not given in full),-0.344,0.0645,-0.292,-0.847,-1.66,-0.0346,-0.0709,-0.318,0.187,-1.04
[N-]=[N+]=NCc1ccccc1[C@@H]1OC(c2ccc(OCCCO)cc2)=N[C@]1(Cc1ccccc1N=[N+]=[N-])C(=O)NCCN1CCOCC1,1.4,-1.66,0.466,0.969,0.0714,0.0944,-0.0289,0.597,0.495,0.446
COC(=O)[C@@]1(Cc2ccc(OC)cc2)[C@H]2c3cc(C(=O)N4CCCC4)n(Cc4ccc(OC(F)(F)F)cc4)c3C[C@H]2CN1C(=O)c1ccccc1,-0.0023,-2.48,-0.251,1.72,1.13,0.402,0.358,1.65,-0.401,1.25
C=C(COC)C(=O)CC[C@H](OC(=O)c1cccnc1)c1ccc(CO)o1,-0.132,-1.05,0.879,-0.502,-0.875,-0.167,-0.214,-0.447,0.659,-0.0505
O=C(NCCN1CCOCC1)[C@@H]1c2ccccc2C(=O)N(Cc2ccccc2)[C@H]1c1ccc(CO)cc1,-0.639,-0.887,-1.45,0.446,-1,-0.219,0.214,-0.224,-1.47,-1.06
